Screening data deposited in PubChem by several laboratories.
Hits are enriched below; roughly 27% of the tested compounds scored in any of these assays.
CYP2C9 activ: human CYP2C9 activators, primary screen, biochemical, luminescence; Cytochrome P450 2C9 (Homo sapiens), P11712; AID 1024, 2008; recombinant CYP2C9, luciferin-H conversion; stronger effect = higher value; factor 1 = untreated enzyme, 0 = blocked; 96,000 compounds, 1.4% hits; activation factor at 5 µM;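 active = activation factor of 2 or more for CYP2C9 at a 5 µM dose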;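 note: 0 = sulfaphenazole-blocked wells and 1 = vehicle-only wells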
Target sequence (P11712 whole entry, looked up): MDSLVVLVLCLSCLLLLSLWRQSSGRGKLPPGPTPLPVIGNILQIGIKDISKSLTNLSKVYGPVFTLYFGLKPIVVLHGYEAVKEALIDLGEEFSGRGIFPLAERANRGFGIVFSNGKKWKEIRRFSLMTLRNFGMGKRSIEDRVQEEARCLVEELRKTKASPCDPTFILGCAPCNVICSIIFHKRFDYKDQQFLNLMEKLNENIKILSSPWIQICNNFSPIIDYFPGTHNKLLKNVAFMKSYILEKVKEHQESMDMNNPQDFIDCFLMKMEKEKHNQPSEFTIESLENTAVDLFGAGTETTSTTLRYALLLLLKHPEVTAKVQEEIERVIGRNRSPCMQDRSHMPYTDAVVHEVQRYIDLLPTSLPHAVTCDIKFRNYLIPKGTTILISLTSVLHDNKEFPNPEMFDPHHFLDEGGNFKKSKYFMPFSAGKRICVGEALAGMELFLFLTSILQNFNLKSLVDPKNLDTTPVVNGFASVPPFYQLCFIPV
Cav3 T inh: Cav3.2 calcium influx blockers – cell-based, Fluo-4 calcium fluorescence, FDSS, MLSMR library, primary screen; Voltage-dependent T-type calcium channel subunit alpha-1H (Homo sapiens), O95180; Cav3.2-expressing cells; stronger effect = lower value; B-score at 10 µM; 100,000 compounds, 4% hits; AID 449739, 2010;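 active = single-dose well whose peak fluorescence ratio is a statistical outlier from its plate by either plate-standardised score or position-corrected B-score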
CYP2C9 inhib: blockers of cytochrome P450 2C9 activity – biochemical, luminescence, ADME assay, primary screen. P11712. CYP2C9 Supersomes, luciferin-H conversion. inhibition, % at 5 µM. 96,000 compounds, 20% hits;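 active = blocking of liver enzyme CYP2C9 beyond about 50% at 5 µM, limit read from the data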
CYP2C19 activ: human CYP2C19 activators, primary screen, biochemical, luminescence. activation factor at 5 µM. 96,000 tested, under 10 active. recombinant CYP2C19, luciferin-H EGE luminescence; stronger effect = higher value; 0 = fully inhibited enzyme, 1 = untreated enzyme. AID 1025, 2008;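 active = activation factor of at least 2 at 5 µM in the primary screen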;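 note: 0 = wells with 2.5 mM tranylcypromine and 1 = vehicle-only wells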
CYP2C19 inhib: blockers of cytochrome P450 2C19 activity – biochemical, luminescence, ADME assay, primary screen. CYP2C19 Supersomes, luciferin-H EGE luminescence, 30 min. inhibition, % at 5 µM. 96,000 compounds, 21% hits. AID 778, 2007;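 active = CYP2C19 inhibition above a set limit at 5 µM in the primary screen, cut at about 50% in these data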;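 note: plate controls were negative control wells for no effect and 2.5 mM tranylcypromine positive control for full effect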
* hit, by the source's call; nt = no result shown.

SMILES	CYP2C9 activ	Cav3 T inh	CYP2C9 inhib	CYP2C19 activ	CYP2C19 inhib
CC1CCCN(C(=O)CSc2nnc3n(C4CCCC4)c(=O)c4ccccc4n23)C1 (stereo not given)	0.7	1.7	25	0.8	21
COc1cc(OC)cc(C(=O)N2CCN(Cc3cccc(F)c3)CC2)c1	1.3	-0.034	-32	0	98*
COc1ccc(OC)c(NS(=O)(=O)c2ccc3c(c2)CCC(=O)N3)c1	0.7	0.98	32	0.5	53*
O[C@H]1COC2C1OC[C@@H]2O (stereo not given in full)	nt	-1.7	nt	nt	nt
O=C(NNC(=O)c1ccccc1F)c1cccc(Cl)c1	1.2	0.33	-17	0.9	10
COc1cc(NC(=O)CCN2CCN(Cc3ccccc3)CC2)cc(OC)c1	1	2.7	2	1	4
COC(=O)CC1SC(=O)NC1=Nc1ccc(OC)cc1 (stereo not given)	0.8	nt	18	0.6	40
CCOc1cccc(C=Nc2cc(C)cc(C)c2O)c1O	1	1.1	2	1	-1
Cc1ccccc1NC(=O)Cn1cnc2c(oc3ccccc32)c1=O	0.4	0.79	59*	0.4	64*
CC1CCCCN1c1nc(-c2ccncc2)nc2ccccc12 (stereo not given)	0.2	-3	78*	0.1	91*
Cc1nnc2sc(-c3cccc4ccccc34)nn12	1	nt	-1	0.9	6
COc1cc(/C=C2/N=C(c3ccccc3)OC2=O)c(F)cc1OCc1ccccc1	nt	-1.3	nt	nt	nt
Cc1[nH]nc2cn[nH]c12	1.1	0.22	-7	1.1	-12
COCCOC(=O)C1=C(C)Nc2ncnn2C1c1ccccc1 (stereo not given)	1	-0.0094	1	1	0
Cc1ccccc1OCC(=O)N/N=C/c1cccn1C	1	0.24	-4	0.7	29
CN(c1ccccc1)S(=O)(=O)c1cccc(C(=O)N2CCN(c3ccccn3)CC2)c1	0.1	-2.2	88*	0.2	79*
Fc1ccc(CNC(=S)Nc2ccc(Cl)cc2)cc1	0.9	-4.3*	13	0.2	84*
COC(=O)c1[nH]c2ccccc2c1NC(=O)CN1CCN(Cc2ccc3c(c2)OCO3)CC1	0.6	0.0018	41	0.5	51*
COC(=O)C1=C(C(=O)c2ccc(C)cc2)C(c2ccc(O)c(OC)c2)n2nnnc2N1 (stereo not given)	0.3	2.1	69*	0.9	6
Cc1ccc([N+](=O)[O-])cc1NC(=O)CCCOc1ccccc1	2.3*	-1.9	-130	0.7	31
Cc1c(C(=O)NCc2ccccn2)sc2nc(-c3ccc(F)cc3)cn12	0.4	2.6	63*	1	-2
COC(=O)c1cc(OC)c(OC)cc1NC(=O)c1c(-c2ccccc2Cl)noc1C	0.4	-2.9	56*	0.6	42
CC1=N/C(=C\c2ccc([N+](=O)[O-])cc2)C(=O)N1c1cc(Cl)ccc1C	1.1	-1.6	-9	1	1
O=C(Cn1ncc2c1-c1ccccc1OC2)Nc1cccc(Cl)c1	0.6	-5*	35	0.4	56*
Cc1nn(-c2ccccc2)c(Cl)c1C1C(C#N)=C(N)OC2=C1C(=O)CC(C)(C)C2 (stereo not given)	0.3	-0.1	69*	0.6	39
SMILES	CYP2C9 activ	Cav3 T inh	CYP2C9 inhib	CYP2C19 activ	CYP2C19 inhib
CCc1c(C)nc2ncnn2c1N1CCCC(C(=O)NCc2ccc3c(c2)OCO3)C1 (stereo not given)	0.3	1.6	70*	0.7	29
COc1cc(NC(=O)Cc2c(C(=O)O)[nH]c3ccccc23)cc(OC)c1OC	0.8	-0.3	23	0.8	20
CC(Sc1nncn1C)C(=O)Nc1nnc(C(C)C)s1 (stereo not given)	1.1	0.89	-6	1.1	-8
Cc1cc(CNC(=O)C2(C(F)(F)F)CC(CCCO)CCCO2)nn1C (stereo not given)	nt	-0.022	nt	nt	nt
COc1cc2c(cc1OC)CN(CC(=O)Nc1ccc(C)cc1)CC2	0.4	0.69	60*	0.4	65*
CCOc1cc(NC(=O)c2ccccc2C)c(OCC)cc1NC(=O)C1=Cc2ccccc2OC1	0.9	0.15	12	0.9	14
CC(C)OC(=O)c1cccnc1N1CCN(c2ccc(F)cc2)CC1	0.6	-1.4	35	0.4	63*
CCOC(=O)c1nnn(CC(=O)N2N=C(c3ccc(Cl)cc3)CC2c2ccccc2)c1C(=O)OCC (stereo not given)	nt	-0.071	nt	nt	nt
Cc1ccc(OCCCn2c(=O)sc3ccccc32)cc1	0.9	-2.1	6	0.7	32
CC(C(=O)OCC(=O)Nc1ccc2c(c1)OCO2)N1C(=O)c2ccccc2C1=O (stereo not given)	0.3	-0.59	68*	0.3	74*
Cc1cccc(C(=O)N2CCC(n3nnc4cc(F)ccc43)CC2)c1	0.2	3.1	82*	0.2	84*
CCC(=O)NC(=S)Nc1ccccc1C(F)(F)F	nt	0.55	nt	nt	nt
O=c1cc(-c2ccccc2Cl)oc2c(NS(=O)(=O)c3cccs3)ccc(O)c12	nt	-2.7	nt	nt	nt
COc1ccc(/C=N/NS(=O)(=O)c2ccccc2)cc1OS(=O)(=O)c1ccccc1	0.1	-4	94*	0.7	33
O=C(CSc1nnc(-c2cccnc2)n1Cc1ccco1)c1ccccc1	0.8	nt	19	0.8	24
CC(C)/C=C1\CCCCC1N(C)C(=O)NC(C)C (stereo not given)	0.7	-2.2	35	0.4	58*
CC1(C)Cc2nc(N)c(C(=O)NCCO)cc2CO1	0.8	0.58	16	1.1	-6
CC1(C)Cc2c(C#N)c(OCC(=O)c3ccc(Cl)cc3)nc(-c3ccoc3)c2CO1	0.6	-1.6	38	0.2	79*
CCCS(=O)(=O)n1nc(-c2ccc(Br)cc2)cc1N	0.1	-2.9	86*	0.3	68*
COc1ccc(-n2c(SCCC(=O)O)nnc2-c2ccncc2)cc1	0.7	0.5	35	0.8	24
CCOC(=O)c1ccc(NC(=O)NC(C)C2CCCO2)cc1 (stereo not given)	0.9	0.46	10	1.1	-7
CCN(CC)CCCN1C(=O)c2oc3ccccc3c(=O)c2C1c1cccc(OC)c1OC (stereo not given)	0.7	0.65	33	0.8	21
O=C(Nc1nc2ccc(S(=O)(=O)N3CCCC3)cc2s1)C1CCCCC1	0.4	nt	64*	1	4
COc1ccc(OCc2nnc3n2N=C(c2ccc(Br)cc2)CS3)cc1	0.6	-2.5	37	1.1	-10
Cc1cc(C)c2cc3c(N)c(C(=O)N4CCc5ccccc5C4)sc3nc2c1	0.8	0.25	16	0.9	13
C=CCn1c(C(C)NC(=O)c2ccccc2)n[nH]c1=S (stereo not given)	1	-2.4	4	0.4	62*
CCCOc1ccc(N2C(=O)CC(SC(=NCC)Nc3cccc(F)c3)C2=O)cc1 (stereo not given)	nt	0.3	nt	nt	nt
CCCCNc1ncnc2c1cnn2-c1ccccc1	0	-3.5	99*	0.1	89*
